From the supplement of paper PMC10681739

Legend:
[1] = biological target: T1, ETS1 (UniProt P14921); experiment: ETS1 binding intensity (PBM fluorescence), ETS1 alone (arbitrary fluorescence units); higher = stronger binding; conditions: ETS1 concentration 1 nM; RUNX1 concentration 0 nM
T1 sequence: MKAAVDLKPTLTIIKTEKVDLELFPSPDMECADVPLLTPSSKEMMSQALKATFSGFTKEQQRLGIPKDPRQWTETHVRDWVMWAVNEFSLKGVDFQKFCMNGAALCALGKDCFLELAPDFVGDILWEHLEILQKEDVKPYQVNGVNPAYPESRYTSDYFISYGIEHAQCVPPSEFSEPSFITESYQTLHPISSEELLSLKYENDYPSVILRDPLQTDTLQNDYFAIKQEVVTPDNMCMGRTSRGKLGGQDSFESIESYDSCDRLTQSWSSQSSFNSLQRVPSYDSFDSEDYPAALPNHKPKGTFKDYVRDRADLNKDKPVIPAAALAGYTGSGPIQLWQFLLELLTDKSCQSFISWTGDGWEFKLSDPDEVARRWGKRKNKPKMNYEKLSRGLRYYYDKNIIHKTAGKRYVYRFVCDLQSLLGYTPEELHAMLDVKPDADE

[2] = biological target: T1, ETS1; experiment: ETS1 binding intensity (PBM fluorescence) in presence of RUNX1, normalised to ETS1-only experiment (arbitrary fluorescence units); higher = stronger binding; conditions: ETS1 concentration 1 nM; RUNX1 concentration 25 nM

## CAGTCTCCTTCCGCGTCACCTCTGTGACCGCTGTGC
[1]
  ETS1 binding intensity: 414
[2]
  ETS1 binding intensity: 583

## CCAAAAAGGAAGGAAACCAGAAAGCCACAGAATGGT
[1]
  ETS1 binding intensity: 487
[2]
  ETS1 binding intensity: 1200

## ATGTAAACAAGGATGTGAGTTCTGCGGCCACACTCT
[1]
  ETS1 binding intensity: 448
[2]
  ETS1 binding intensity: 763

## ACGCTGGAATCGCGGAAACCGCCGGTGCACGTTGGA
[1]
  ETS1 binding intensity: 531
[2]
  ETS1 binding intensity: 627

## GCCGTGAGAAACATCCTGCCTAACCACCTGACTACA
[1]
  ETS1 binding intensity: 618
[2]
  ETS1 binding intensity: 678

## TCCTAGCCATTTCCTATCCACCCTGTGGCTAATTTG
[1]
  ETS1 binding intensity: 437
[2]
  ETS1 binding intensity: 476

## AATGGCGGGAAGTAAGAGGAATGTGGGCCTGACTGC
[1]
  ETS1 binding intensity: 499
[2]
  ETS1 binding intensity: 386

## CGTTTGCCTATCTTCCTCCCCACAGAAGCACTCCAT
[1]
  ETS1 binding intensity: 453
[2]
  ETS1 binding intensity: 399

## AGCACGTCCCCCTTCTTCCTCCCGCAGAGGGCCTGC
[1]
  ETS1 binding intensity: 454
[2]
  ETS1 binding intensity: 461

## GGTGCCAAGGGCAGAGGATGTGGTGAGGTGTGGAGG
[1]
  ETS1 binding intensity: 999
[2]
  ETS1 binding intensity: 4410

## CTCAGAGCTGCGGAAACTACAACTCCCACAAGGCTG
[1]
  ETS1 binding intensity: 738
[2]
  ETS1 binding intensity: 633

## TACCACCTCAGGATGTCTGAACCACATGCAAGCAGG
[1]
  ETS1 binding intensity: 439
[2]
  ETS1 binding intensity: 571

## CTAGTTTCCTGTGGCTGCTATGACAAATGACCACAG
[1]
  ETS1 binding intensity: 403
[2]
  ETS1 binding intensity: 474

## GACGCATAAACAGGAAGGCCTGCGGGAGGGCCCGCC
[1]
  ETS1 binding intensity: 855
[2]
  ETS1 binding intensity: 948

## GCAGGACTCCAGGAAGCCCGCGCAGCCGCAAAAAGC
[1]
  ETS1 binding intensity: 597
[2]
  ETS1 binding intensity: 1350

## AGCACAGGTTCCCAGGAAATGTGGGTTGAACAAGGC
[1]
  ETS1 binding intensity: 1250
[2]
  ETS1 binding intensity: 1250

## CATTCCCGAGAGACTTCCGCGCCGCAGTTTCCCTGC
[1]
  ETS1 binding intensity: 523
[2]
  ETS1 binding intensity: 380

## CCCCTTCATCCGCCTCTCTCTCACCGCGCCGCTCCC
[1]
  ETS1 binding intensity: 449
[2]
  ETS1 binding intensity: 330

## CAGAGACACCTGCGGAAGCCACAGGGAGGTCACAGA
[1]
  ETS1 binding intensity: 495
[2]
  ETS1 binding intensity: 613

## AATAAACAGGAAGGTCTCTTGGAGCTGTGGTCTTGG
[1]
  ETS1 binding intensity: 677
[2]
  ETS1 binding intensity: 1110

## CGCCGGACGTAGTGACGTAGCGCGCAGCCGCAGCGG
[1]
  ETS1 binding intensity: 442
[2]
  ETS1 binding intensity: 476

## GAGATAGTCTGGAGGGGAAGTGGTTATAAGTGATAA
[1]
  ETS1 binding intensity: 797
[2]
  ETS1 binding intensity: 1290

## TCTACATCCTGCAGTTCTCCATTGTGGCCATTAGGT
[1]
  ETS1 binding intensity: 443
[2]
  ETS1 binding intensity: 319

## TGCTTAGAACACGGAAACACTGAGGTTTTACTTTGA
[1]
  ETS1 binding intensity: 482
[2]
  ETS1 binding intensity: 560

## TGGAATTGAAAGGAAGCTGGCGCCACCGCAGAGGAC
[1]
  ETS1 binding intensity: 658
[2]
  ETS1 binding intensity: 2830

## GACGCTCTCTTCCTGTCTTTGTGGCTCCAGAAAGGC
[1]
  ETS1 binding intensity: 830
[2]
  ETS1 binding intensity: 630

## CTGGAAACCATTTCCTTTGTGGCCATGAAACAATGG
[1]
  ETS1 binding intensity: 594
[2]
  ETS1 binding intensity: 601

## GGCAGGAGCTTCCGGCTCAGCCCTGCGGCCTGTGCC
[1]
  ETS1 binding intensity: 498
[2]
  ETS1 binding intensity: 768

## TCGCATAGCCGGGAAGCGCGGTGGAGGTTGTTGGGG
[1]
  ETS1 binding intensity: 428
[2]
  ETS1 binding intensity: 473

## CGCCGTAGGAGGAAGCCGCGGCCGCAACGCTCCTGG
[1]
  ETS1 binding intensity: 454
[2]
  ETS1 binding intensity: 816

## AGGGAGACCGGGCCGGATTGCGGGGAGTGAGCAGGT
[1]
  ETS1 binding intensity: 543
[2]
  ETS1 binding intensity: 360

## TGGCTTGAGCTCAGGAAGTTGTGGCTGCAGTAAGCT
[1]
  ETS1 binding intensity: 1470
[2]
  ETS1 binding intensity: 1970

## CTGACAGCTTCCGCACAAAGCGCGGTCTATTTCTCC
[1]
  ETS1 binding intensity: 405
[2]
  ETS1 binding intensity: 544

## TTTCTTCCTGTTTGCATCACCCCAAACCCACTATCA
[1]
  ETS1 binding intensity: 514
[2]
  ETS1 binding intensity: 469

## GTGACCCAATACTTCCTGCCACAATACTGAGAACTC
[1]
  ETS1 binding intensity: 841
[2]
  ETS1 binding intensity: 702

## TTGGAGACACACAAAGGATGTGGGCTGTGCGTGTGT
[1]
  ETS1 binding intensity: 1380
[2]
  ETS1 binding intensity: 1780

## GAGGAGGCTGAGGAGGAAGTGCGGTGGCTGTTCTGC
[1]
  ETS1 binding intensity: 1290
[2]
  ETS1 binding intensity: 1470

## ACCCAGGGGACTTCCTGGCTCAGTGCCACAACCCAG
[1]
  ETS1 binding intensity: 545
[2]
  ETS1 binding intensity: 393

## CACCTGCCTTGCTTCCTGCGGTGCAACCAGCGGGAG
[1]
  ETS1 binding intensity: 444
[2]
  ETS1 binding intensity: 520

## TGGCTGTTCAGCCTTCCGCTTGTGGCTCCACCCCCG
[1]
  ETS1 binding intensity: 594
[2]
  ETS1 binding intensity: 493

## ACCACCCCCCGTTTCCTCCGAAGTGGTTGGTGCCTT
[1]
  ETS1 binding intensity: 590
[2]
  ETS1 binding intensity: 494
